A selection: hits, their analogues and other compounds. The true share with any hit is near 2.5%.
Cruzain inh Det: inhibitors of Trypanosoma cruzi cruzain with detergent | purified cruzain, Z-FR-AMC fluorescence, 0.01% Triton | Potency, µM, most hits filed as inhibitors | 200,000 compounds, 0.43% hits | AID 1478; also: nearly all actives have a fitted effect of over 40% in size
Target sequence (P25779 123-467 limits assumed): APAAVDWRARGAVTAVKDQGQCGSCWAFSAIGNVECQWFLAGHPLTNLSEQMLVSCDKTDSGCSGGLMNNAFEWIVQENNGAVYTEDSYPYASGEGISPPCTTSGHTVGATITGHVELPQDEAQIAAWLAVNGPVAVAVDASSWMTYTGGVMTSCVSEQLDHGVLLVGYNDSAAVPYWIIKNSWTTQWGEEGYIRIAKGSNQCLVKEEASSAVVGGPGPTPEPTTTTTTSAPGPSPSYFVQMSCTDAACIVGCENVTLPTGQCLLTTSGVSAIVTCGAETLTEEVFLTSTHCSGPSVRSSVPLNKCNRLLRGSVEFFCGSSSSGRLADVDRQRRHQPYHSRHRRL
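Detergent-containing run (0.01% Triton X-100) in acetate buffer pH 5.5 with 5 mM DTT: enzyme at 1.5 nM final, 15 min compound preincubation at room temperature, then 2 uM Z-FR-AMC substrate. Activity taken as 60 s fluorescence increase at 360/450 nm.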
Cruzain inh noDet: blocks cruzain activity in detergent-free assay | P25779 | purified cruzain, Z-FR-AMC fluorescence, no detergent | Potency, µM, hits mostly inhibitors | 200,000 compounds, 2.3% hits | AID 1476; also: nearly all actives have a fitted effect of over 40% in size
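Detergent-free condition (0.00005% Triton X-100) in acetate buffer pH 5.5 with DTT. 1.5 nM enzyme and compound were pre-mixed 15 min, then 2 uM Z-FR-AMC substrate added; reaction progress from fluorescence change between first and third reads (60 s).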
Hits are given with their value; n = inactive; u = inconclusive. Calls follow the shape of the dose curve; as a rule, active = well fitted curve in the direction sought with a large enough effect; inconclusive = small, poorly fitted or top-dose-only effect, or another doubt; inactive = no such curve, though single readings can be large; an effect the other way counts as inactive or inconclusive.

SMILES	Cruzain inh Det	Cruzain inh noDet
CC1=CSC2=NC(=O)/C(=C\c3cccn3-c3ccccc3)C(=N)N12	n	13µM
COCCCNc1nc2c(-c3ccccc3)nnn2c2ccccc12	n	n
CCOc1ccccc1OCC(=O)Nc1ccc(Cl)cc1Cl	n	n
CC(=O)C(N=Nc1ccccc1)(Sc1nnc(-c2ccccc2)n1-c1ccccc1)C(C)=O	n	n
O=[N+]([O-])c1ccc(Nc2nc(N/N=C\c3ccc4c(c3)OCO4)nc(N3CCCCC3)n2)cc1	n	7.9µM
Cc1nc(C)c(CCNC(=O)c2ccccc2)s1	28µM	u
Cc1ccc(Cl)cc1NC(=O)COC(=O)c1ccc(COc2ccc3c(C)cc(=O)oc3c2)cc1	n	7.9µM
COc1ccc(-c2c3c(=O)n(C)c(=O)n(C)c3cn2-c2cccc(N)c2)cc1	n	u
CCOc1ccc(-c2cc(C(=O)Nc3ccc(NC(C)=O)cc3)no2)cc1	n	n
N#Cc1c(NC(=S)NC(=O)c2ccccc2)sc2c1CCCC2	n	n
Cc1ccc(S(=O)(=O)NCC(c2ccc(N(C)C)cc2)N2CCc3ccccc32)cc1 (configuration not stated)	n	n
COc1ccc(Br)cc1CNC(=O)c1nn(-c2ccc(C)cc2)c(=O)c2c1c1ccccc1n2C	n	n
CSc1ccccc1N=Cc1nc(-c2ccccc2)oc1O	n	n
COc1ccc(C(=O)Nc2ccc(NC(=O)c3cccs3)cc2)cc1[N+](=O)[O-]	n	n
NC(=S)N/N=C/c1coc2c(ccc3ccccc32)c1=O	u	0.631µM
Cc1nc(N/N=C/c2ccccc2)nc(N(C)c2ccccc2)c1[N+](=O)[O-]	n	16µM
COc1ccc(/C=c2\s/c(=C/C(=O)c3ccc(C)cc3)[nH]c2=O)c(OC)c1	n	25.1µM
O=C(Nc1ccc(-c2nc3ccccc3s2)c(O)c1)C1=COCCO1	16µM	u
Cc1ccccc1-n1c(SCC(=O)N/N=C/C=C/c2ccccc2[N+](=O)[O-])nc2ccccc2c1=O	n	u
Cc1cccc(C)c1OCC(=O)N/N=C/c1ccncc1	n	n
CCOC(=O)C1CCN(c2nc3c(S(=O)(=O)c4ccccc4)nnn3c3ccsc23)CC1	n	n
CCC(=O)N1CCc2cc(S(=O)(=O)NC(CC(C)C)C(=O)NCCc3ccccc3)ccc21 (configuration not stated)	n	n
CCCN(Cc1cccs1)C(=O)Nc1cc(C)ccc1OC	n	n
C=C(C)CN=C1NN=C(c2cc(C)n(-c3ccc(C)cc3)c2C)CS1	n	7.9µM
Cc1ccc(C2C(C#N)=C(N)Oc3n[nH]c(-c4cccs4)c32)cc1 (configuration not stated)	n	32µM
SMILES	Cruzain inh Det	Cruzain inh noDet
CCCCNc1oc(-c2ccc(OC)cc2)nc1S(=O)(=O)c1ccccc1	28.2µM	u
COC(=O)NC(=S)Nc1ccc(Oc2ccc(Cl)cc2)c(Cl)c1	n	n
Nc1nc2c(ncn2[C@@H]2O[C@H](CO)[C@@H](O)[C@@H]2O)c(=[SH+])[nH]1.O=[N+]([O-])c1ccc(O)[c]([Hg])c1	n	n
CC1CCc2c(sc3nnn(Cc4ccccc4Cl)c(=O)c23)C1 (configuration not stated)	n	n
Cc1cc(NC(=O)Nc2nnc(N3CCCCC3)s2)ccc1Br	n	n
CN(C)C(=O)[C@H]1C[C@@H]1[C@H](NC(=O)OCc1ccccc1)c1ccccc1	n	n
O=C(Cn1nnc(-c2ccccc2)n1)NCc1ccco1	n	n
Cc1sc(NC(=O)COc2ccccc2)c(C#N)c1-c1ccccc1	u	n
CCOC(=O)c1cccc(NC(=O)c2cc(CN3CCOCC3)on2)c1	n	n
O=C1OC(c2ccc3c(c2)OCO3)N(C(=O)c2ccc(Cl)c(Cl)c2)c2ccccc21 (configuration not stated)	n	31.6µM
Cc1cccc(NC(=O)c2c(C)cc(C)nc2SCC(=O)c2ccccc2)c1	n	n
O=S(=O)(c1ccc(Cl)cc1)c1nc(-c2cccc(Br)c2)oc1NCc1ccccc1	n	12.6µM
CCc1ccc(NC(=O)C2CCCN(S(=O)(=O)c3cccc4cccnc34)C2)cc1 (configuration not stated)	n	n
N#Cc1nc(-c2ccc(COc3ccccc3)o2)oc1NCc1ccccc1	n	n
COc1ccccc1C(=O)NC(=Nc1nc2ccccc2o1)NC(=O)c1ccccc1OC	n	u
Cc1ccc(Cn2ccc(NC(=O)c3cc(-c4ccc(F)cc4)on3)n2)cc1	n	20µM
Cc1cc(C(=O)CSC(=S)SC(C)(C)C)ccc1Cl	n	n
COc1ccccc1C(=O)Nc1ccc(Oc2ncnc3sc(-c4ccccc4)cc23)cc1	n	6.31µM
CC(=O)NCCNC(=O)[C@H](Cc1ccccc1)NC(=O)c1cccs1	n	n
O=C(CSc1nc2c([nH]c3ccccc32)c(=O)n1-c1ccc(F)cc1)N1CCc2ccccc21	n	n
Cc1ccc(NC(=O)C2CCCN2S(=O)(=O)c2ccc3c(c2)C(C)(C)C(=O)N3C)cc1 (configuration not stated)	n	n
CCc1ccc(NC(=O)CS(=O)CC(=O)NC(C)CCc2ccco2)cc1 (configuration not stated)	n	25.1µM
Cc1ccc(-c2nc3ncccc3o2)cc1NC(=O)c1ccc(-c2cccc(Cl)c2C)o1	n	n
O=C(Nc1cccc(OCc2cc(=O)n3ccccc3n2)c1)c1ccccc1Br	n	n
CC(C)NC(=S)N=Nc1c(O)[nH]c2ccc(C(C)C)cc12	n	n
SMILES	Cruzain inh Det	Cruzain inh noDet
COc1cccc(NS(=O)(=O)c2cc3c4c(c2)C(C)C(=O)N4CCC3)c1 (configuration not stated)	n	n
CCc1cc2cc3c(cc2nc1SCC(=O)Nc1nnc(C)s1)OCCO3	n	u
NC(=S)N=Nc1c(O)[nH]c2ccc(F)cc12	14µM	5µM
Cc1ccc(-n2ncc3c(=O)[nH]c(SCC(=O)N4CCN(c5ccccc5)CC4)nc32)cc1	n	25µM
CCc1ccc(NC(=O)CC2C(=O)N(c3ccc(Cl)cc3)C(=O)N2C2CCCC2)cc1 (configuration not stated)	n	n
Fc1ccc(Nc2nc3nonc3nc2Nc2cccc(C(F)(F)F)c2)cc1	n	n
O=C1CCC=C1C(O)c1ccccc1 (configuration not stated)	n	n
NC(=O)CC[C@H](NC(=O)c1ccc(F)cc1)C(=O)OCC(=O)Nc1ccc(N2CCOCC2)cc1	25µM	u
Cc1ccc(Nc2sc(C(=O)c3ccccc3)c(N)c2C(=O)Nc2ccc(Cl)cc2)cc1	n	u
CC(=O)N1c2ccccc2CC1C(=O)N1CCN(c2ccccc2)CC1 (configuration not stated)	n	n
O=[N+]([O-])c1cccc2ccc(/C=C/c3ccc(F)cc3)nc12	n	n
O=C(CSc1nnc(SCc2cccc3ccccc23)s1)N/N=C/c1c[nH]c2ccccc12	n	n
CC(=O)[C@H](CC(C)C)NC(=O)[C@@H](CC(C)C)NC(=O)[C@H](CC(C)C)NC(=O)OCc1ccccc1	0.0035µM	0.013µM
O=C(O)/C=C\c1c2ccc(=O)c(O)c-2oc2c(O)c(O)ccc12	n	n
O=c1cc(-c2cccc(F)c2)[nH]c2cc(Cl)ccc12	n	n
O=C(c1cnccn1)N1CCC2(CCN(Cc3nccs3)CC2)CC1	n	n
O=C(Nc1ccc(N2CCOCC2)c(Cl)c1)c1cc2ccccc2o1	n	n
COc1ccc(Nc2nc(-c3cccs3)cs2)cc1	n	15.8µM

Compound activity as filed in PubChem BioAssay.
